A number with no mark means an inactive call. Where a call stands in place of a potency, no number is given. Active and inactive are the calls of the source. Calls come from the whole dose curve; as a rule, active = well fitted activation curve with a large enough effect in the repeat runs; inconclusive = weak or mixed curves; inactive = flat fitted curve, though single readings scatter.
Assay: A CellTox Green Cytotoxicity Assay to monitor cytotoxicity in HepG2 cells - 0 hour (AID 1224882); note: nearly all actives have a fitted effect of over 35% in size
Conditions: CellTox Green fluorescence; series mostly up to 76.8 µM
Source text: National Center for Advancing Translational Sciences [NCATS]
NIH Chemical Genomics Center [NCGC]
U.S. Environmental Protection Agency [EPA]
National Institutes of Environmental Health Sciences [NIEHS]
National Toxicology Program [NTP]
Cell-based models are critical for drug discovery. Determining the natural cytotoxic effects resulting from test compounds is an essential research activity. A CellTox Green Cytotoxicity Assay to monitor cytotoxicity in real time of continues cell culture during 40 hours of the compound treatment was used to screen Tox21 10K library compounds in HepG2 cells. CellTox Green Cytotoxicity Assay is a nonlytic, homogeneous, biofluorescent method to measure cytotoxicity in cell culture after experimental manipulation. The assay system uses a proprietary asymmetric cyanine dye that is excluded from viable cells but preferentially stains the dead cell's DNA. […] Viable cells produce no appreciable increases in fluorescence. Therefore, the fluorescence signal produced by the binding interaction with dead cell DNA is proportional to cytotoxicity.
The mixture of HepG2 cell suspension and reagents were dispensed at 600cells/6 ul/well in 1536-well tissue culture treated black solid bottom plates using a Multidrop dispenser. After the assay plates were incubated at a 37 C/5% CO2 incubator for 5 hours, 23 nL of compounds dissolved in DMSO, positive and negative controls was transferred to the assay plate by a pintool work station. The plates were incubated at 37 C for 40 hours. The fluorescence intensity were measured at 0h, 8h, 16h, 24h, 32h and 40h time points using ViewLux plate reader during compound treatment.

Structure (SMILES)	Potency	cytotoxicity
CCO[Si](CC)(OCC)OCC	inactive	
CC(C)c1ccc(C=O)cc1	inactive	
CCc1occc(=O)c1O	inactive	
O=C(CN1CCNCC1)NC1CCCCC1	inactive	
CC(C)NC(=O)c1ccc(C=O)cc1	inactive	
OC[C@@H](O)C(O)[C@@H](O)CO (stereo not given in full)	inactive	
CC(C)(C)NC[C@H](O)COc1cccc2c1CCCC2=O	inactive	
CCCCC1CCC(O)CC1 (stereo not given)	inactive	
CCCC(=O)Nc1ccc(OCC(O)CNC(C)C)c(C(C)=O)c1 (stereo not given)	inactive	
O/N=C/C=N/O	inactive	
CCCC(CC)c1ccccc1 (stereo not given)	inactive	
CCCSSCCC	inactive	
COc1ccc2c(c1)c1c3n2CCN(C)C3=NCC1	inactive	
CC(C)CCOC(=O)c1ccccc1	inactive	
Cc1cc(-c2ccccc2)nnc1NCCN1CCOCC1	inactive	
NCC1(Cc2noc(=O)[nH]2)CCCCC1	inactive	
CC(=O)C1C(=O)C=C(C)OC1=O (stereo not given)	inactive	
COC(=O)CCCCC(CCSS/C(CCO)=C(\C)N(C=O)Cc1cnc(C)nc1N)SC(C)=O (stereo not given)	inactive	
O=C1NC(c2ccccc2)(c2ccccc2)C(=O)N1COP(=O)(O)O	inactive	
CC1(C)[C@H]2CC[C@](C)(C2)[C@H]1O	inactive	

Structure (SMILES)	Potency	cytotoxicity
O=Cc1ccccc1Cl	inactive	
CCCCOC(=O)C(C)O (stereo not given)	inactive	
OC1(c2ccc(Cl)cc2)CCNCC1	inactive	
CC(C)C1OCCN1CCOC(=O)NCCCCCCNC(=O)OCCN1CCOC1C(C)C (stereo not given)	inactive	
COc1cc2c(cc1OC)C(=O)C(CC1CCN(Cc3ccccc3)CC1)C2 (stereo not given)	inactive	
CCC(C)OC(C)CC (stereo not given)	inactive	
CC(CO)(CO)CO	inactive	
CCN1CCCC1CN (stereo not given)	inactive	
O=C1OCCO1	inactive	
CN1CCOC(c2ccccc2)c2ccccc2C1 (stereo not given)	inactive	
C/C(=C1\CCOC(=O)S1)N(C=O)Cc1cnc(C)nc1N	inactive	
O=C1c2ccccc2C(=O)c2cc(Cl)ccc21		3.98% [at 6.97 µM]
NCCOCCN	inactive	
N[C@@H](Cc1ccc(O)cc1)C(=O)O		1.32% [at 6.97 µM]
O=C(O)CONC(=O)c1ccccc1	inactive	
CC(C)C[C@@H]1[C@H](c2ccccc2)OC(=O)N1CCCN1CCCCCC1	inactive	
CO[C@@]1(NC(=O)Cc2cccs2)C(=O)N2C(C(=O)O)=C(COC(N)=O)CS[C@@H]21	inactive	
O=C=NCC1CCCC(CN=C=O)C1 (stereo not given)	inactive	
CC(C)Nc1ccccc1	inactive	
CC(C)Cn1cnc2c1c(=O)n(C)c(=O)n2C	inactive	

Source: PubChem BioAssay (Tox21)
